# Reference: PubChem BioAssay (Tox21)
# Several values for one entry are separate records, joined by “and”; a condition that tells them apart may be missing. Identical values can stand only once. Inconclusive results are not listed. Where a call stands in place of a potency, no number is given. A structure can be active in one record and inactive in another. Activity calls are given as the source filed them. Unless noted, calls come from the whole dose curve; as a rule, active = well fitted curve in the direction sought with a large enough effect in the repeat runs; inconclusive = weak or mixed curves; inactive = no such curve, though single readings can be large; an effect the other way counts as inactive or inconclusive.
# How the values were obtained:
# [1] = qHTS assay for small molecule agonists of the p53 signaling pathway (AID 651631; calls by dose curve; note: nearly all actives have a fitted effect of over 15% in size; note: potency is the fitted concentration of half-maximal effect)
# How it was run: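 p53RE-bla HCT-116 cells; compounds 16 h, 37 °C; LiveBLAzer B/G FRET substrate 2 h RT; fluorescence intensity read-out, qHTS format.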
# [2] = qHTS assay for small molecules that induce genotoxicity in human embryonic kidney cells expressing luciferase-tagged ATAD5 (AID 651632); note: nearly all actives have a fitted effect of over 15% in size
# How it was run: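 Cells were seeded at 2,000 per well, dosed with compound, and incubated 16 hr at 37C in 5% CO2. Luciferase activity was then quantified after a 30 min room-temperature incubation with Amplite.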
# [3] = qHTS assay for small molecule agonists of the p53 signaling pathway - cell viability (AID 651633; calls by dose curve;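 note: p53RE-bla HCT reporter cells with a stable beta-lactamase p53 reporter; series mostly up to about 83 µM; nearly all actives have a fitted effect of over 30% in size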)
# How it was run: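 Viability counter-read: CellTiter-Glo luminescence (30 min, room temperature) in the same p53RE-bla plates. These plates had been exposed to compounds for 16 h at 37 C.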
# [4] = qHTS assay for small molecules that induce genotoxicity in human embryonic kidney cells expressing luciferase-tagged ATAD5 - cell viability (AID 651634; calls by dose curve; note: nearly all actives have a fitted effect of over 25% in size; note: potency is the fitted concentration of half-maximal effect)
# How it was run: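 Cells (HEK293T, luciferase-tagged ATAD5) are seeded at 2,000 per well, dosed with compound or DMSO vehicle, and incubated 15.5 hr at 37C and 5% CO2. CellTiter-Fluor is added for 30 min before fluorescence is measured.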
# [5] = qHTS assay to test for compound auto fluorescence at 590 nm (red) in HepG2 cells (AID 720674)
# How it was run: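 We screened compounds on adherent HepG2 cells, incubating them for an hour at 37 C in 5% CO2 before reading emission at 590 nm under 540 nm excitation; values reflect equivalence to Rose Bengal sodium fluorescence.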
# [6] = qHTS assay to test for compound auto fluorescence at 535 nm (green) in HepG2 cells (AID 720675)
# [7] = qHTS assay to test for compound auto fluorescence at 460 nm (blue) in HEK293 cells (AID 720678)
# How it was run: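 After cell attachment (4-5 hr, 37C), compounds were pinned onto HEK293 monolayers in 10% dialyzed FBS medium. The blue channel (405/460 nm) was read following overnight culture. Equivalency was calculated against triamterene.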
# [8] = qHTS assay to test for compound auto fluorescence at 590 nm (red) in HEK293 cells (AID 720679)
# How it was run: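 Plates of HEK293 cells (10% dialyzed FBS) are treated with 23 nL compound or DMSO vehicle after a 4-5 hr attachment period, incubated overnight at 37C, and read for red fluorescence at 540/590nm.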
# [9] = qHTS assay to test for compound auto fluorescence at 535 nm (green) in HEK293 cells (AID 720680)
# [10] = qHTS assay to test for compound auto fluorescence at 460 nm (blue) in HEK293 cell free culture (AID 720681)
# How it was run: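 Blue fluorescence (Ex 405/Em 460 nm, triamterene-equivalent) was read immediately after pin transfer of compound or DMSO into medium (DMEM, 10% FBS) without cells.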
# [11] = qHTS assay to test for compound auto fluorescence at 535 nm (green) in HEK293 cell free culture (AID 720682)
# How it was run: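 Cell-free medium (DMEM, 10% FBS) receives compound or DMSO by pintool. Plate read directly at Ex 485/Em 535 nm. Signal converted to fluorescein equivalency.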
# [12] = qHTS assay to test for compound auto fluorescence at 590 nm (red) in HEK293 cell free culture (AID 720683)
# How it was run: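 Red-channel autofluorescence of compounds in culture medium (DMEM, 10% FBS), no cells, measured at 540/590 nm. Rose Bengal sodium is the reference fluorophore for equivalence.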
# [13] = qHTS assay to test for compound auto fluorescence at 590 nm (red) in HepG2 cell free culture (AID 720684)
# How it was run: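 No cells present: MEM + 10% FBS only. Compound pinned in, red label read (540/590 nm). Activity = fluorescence equivalent to Rose Bengal sodium.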
# [14] = qHTS assay to test for compound auto fluorescence at 460 nm (blue) in HepG2 cell free culture (AID 720685)
# How it was run: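 Cell-free plates of MEM plus 10% FBS received 23 nL compound or DMSO vehicle; blue-channel (405/460 nm) intensity scored against triamterene as reference fluorophore.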
# [15] = qHTS assay to test for compound auto fluorescence at 535 nm (green) in HepG2 cell free culture (AID 720686)
# [16] = qHTS assay to test for compound auto fluorescence at 460 nm (blue) in HepG2 cells (AID 720687)
# How it was run: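 Blue-channel autofluorescence (Ex/Em 405/460 nm, triamterene-equivalent) was measured after 1 hr compound exposure at 37 C, 5% CO2. Cells were HepG2, plated overnight at 37 C in MEM plus 10% FBS.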
# [17] = qHTS assay for small molecule disruptors of the mitochondrial membrane potential - cell viability (AID 720634; calls by dose curve;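 note: human HepG2 liver cancer cells; series mostly up to about 83 µM; nearly all actives have a fitted effect of over 20% in size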)
# How it was run: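 Cytotoxicity was measured by ATP quantitation in HepG2 wells that had first been treated with compound for 1 hr and stained with m-MPI dye; CellTiter-Glo incubation was 30 min at room temperature.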
# [18] = qHTS assay for small molecule disruptors of the mitochondrial membrane potential (AID 720635); note: potency is the fitted concentration of half-maximal effect
# How it was run: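 Mitochondrial membrane potential tracked with Mito-MPS dye, red aggregates (ex 540/em 590 nm) against green monomers (ex 490/em 535 nm). Compound treatment 1 hr at 37C, dye 30 min in HepG2.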
# [19] = target: Glucocorticoid receptor (Homo sapiens) (UniProt P04150); experiment: qHTS assay to identify small molecule agonists of the glucocorticoid receptor (GR) signaling pathway (AID 720691; active = well fitted activation curve with a large enough effect in the signal ratio in the repeat runs, not every such curve was filed as active; the % refers to the signal ratio)
# Glucocorticoid receptor (Homo sapiens), sequence (P04150 whole entry, looked up): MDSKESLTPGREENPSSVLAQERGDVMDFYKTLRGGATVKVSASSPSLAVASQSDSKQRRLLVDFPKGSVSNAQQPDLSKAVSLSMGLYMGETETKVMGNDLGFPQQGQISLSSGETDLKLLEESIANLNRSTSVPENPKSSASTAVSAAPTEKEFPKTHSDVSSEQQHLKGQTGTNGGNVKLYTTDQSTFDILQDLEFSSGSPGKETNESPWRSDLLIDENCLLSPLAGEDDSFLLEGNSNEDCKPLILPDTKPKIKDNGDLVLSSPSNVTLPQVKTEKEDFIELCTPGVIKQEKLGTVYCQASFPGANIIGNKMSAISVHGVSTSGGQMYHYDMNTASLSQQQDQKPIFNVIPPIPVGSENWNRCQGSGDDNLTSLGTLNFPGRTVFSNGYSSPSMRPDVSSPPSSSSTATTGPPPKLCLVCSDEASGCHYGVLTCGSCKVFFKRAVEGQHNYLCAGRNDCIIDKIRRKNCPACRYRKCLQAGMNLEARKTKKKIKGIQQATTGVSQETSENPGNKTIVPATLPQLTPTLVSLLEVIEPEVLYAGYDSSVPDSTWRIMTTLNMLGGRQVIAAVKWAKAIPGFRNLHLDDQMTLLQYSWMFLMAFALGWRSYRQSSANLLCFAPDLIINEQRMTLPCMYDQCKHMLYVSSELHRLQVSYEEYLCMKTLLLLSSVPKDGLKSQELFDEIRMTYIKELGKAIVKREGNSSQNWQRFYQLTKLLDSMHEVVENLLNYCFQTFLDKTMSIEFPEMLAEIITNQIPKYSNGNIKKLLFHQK
# How it was run: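 Steps: seed GR-bla HeLa cells, incubate 4 h at 37 C/5% CO2; pin-transfer DMSO-dissolved compounds; incubate 18 h at 37 C; add LiveBLAzer B/G FRET substrate; after 2 h at room temperature, measure fluorescence.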
# [20] = target: Glucocorticoid receptor (Homo sapiens) (UniProt P04150); experiment: qHTS assay to identify small molecule antagonists of the glucocorticoid receptor (GR) signaling pathway (AID 720692; active = well fitted inhibition curve with a large enough effect in the signal ratio in the repeat runs, not every such curve was filed as active; the % refers to the signal ratio; note: potency is the fitted concentration of half-maximal effect)
# How it was run: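 Antagonism was scored as loss of dexamethasone-driven (5 nM final) reporter signal in HeLa cells bearing a glucocorticoid response element–beta-lactamase construct, after 18 h compound exposure at 37 C and 2 h FRET substrate loading.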
Structure (SMILES),Potency [1],Potency [2],Potency [3],Potency [4],outcome [5],outcome [6],outcome [7],outcome [8],outcome [9],outcome [10],outcome [11],outcome [12],outcome [13],outcome [14],outcome [15],outcome [16],Potency [17],Potency [18],Potency [19],Potency [20]
CCCSP(=S)(OCC)Oc1ccc(SC)cc1 (stereo not drawn),inactive,inactive,inactive,inactive,inactive,inactive,inactive,inactive,inactive,inactive,inactive,inactive,inactive,inactive,inactive,inactive,–,–,–,–
CC(C)CCON=O,inactive,inactive,inactive,–,inactive,inactive,inactive,inactive,inactive,inactive,inactive,inactive,inactive,inactive,inactive,inactive,inactive,inactive,inactive,inactive
CC(C)(C#N)C(C)(C)C#N,inactive,inactive,inactive,–,inactive,inactive,–,inactive,inactive,inactive,–,inactive,inactive,inactive,inactive,inactive,inactive,inactive,–,–
CCOC(=O)c1cn2nc(OP(=S)(OCC)OCC)cc2nc1C,inactive,inactive,inactive,–,inactive,inactive,–,inactive,inactive,inactive,inactive,inactive,inactive,inactive,inactive,inactive,–,–,inactive,inactive
Cc1cnc(C2=NC(C)(C(C)C)C(=O)N2)c(C(=O)O)c1 (stereo not drawn),inactive,inactive,inactive,–,inactive,inactive,inactive,inactive,inactive,inactive,inactive,inactive,inactive,inactive,inactive,inactive,inactive,–,inactive,inactive
C[N+]1(CCF)[C@@H]2CC[C@H]1CC(OC(=O)C(O)(c1ccccc1)c1ccccc1)C2 (stereo partly drawn),inactive,inactive,inactive,–,inactive,inactive,inactive,inactive,inactive,inactive,inactive,inactive,–,inactive,inactive,inactive,–,inactive,inactive,inactive
CCCC1CCCCN1 (stereo not drawn),inactive,inactive,–,inactive,inactive,inactive,inactive,inactive,inactive,inactive,inactive,inactive,inactive,inactive,inactive,inactive,inactive,inactive,–,–
O=C(O)c1cc(Cl)ccc1Cl,inactive,inactive,–,–,inactive,inactive,–,inactive,inactive,inactive,inactive,inactive,–,inactive,inactive,inactive,inactive,inactive,inactive,–
O=C([O-])c1ccccn1.O=C([O-])c1ccccn1.O=C([O-])c1ccccn1.[Cr+3],inactive,inactive,inactive,inactive,inactive,inactive,–,inactive,inactive,–,inactive,inactive,–,inactive,inactive,inactive,–,inactive,inactive,–
COC1=CC(=O)O[C@@H](/C=C/c2ccc3c(c2)OCO3)C1,inactive,inactive,inactive,–,inactive,inactive,inactive,inactive,inactive,inactive,inactive,inactive,–,inactive,inactive,inactive,–,–,inactive,inactive
CCCCCCCCn1sccc1=O,12.2 µM (active) and 25.5 µM (active),inactive,–,54.6 µM (active),inactive,inactive,inactive,inactive,inactive,inactive,inactive,inactive,–,inactive,inactive,inactive,inactive,30.7 µM (active) and 64.1 µM (active),inactive,49.1 µM (active) and 36.3 µM (active)
COC1CC(=C(c2cccs2)c2cccs2)C[N+](C)(C)C1 (stereo not drawn),inactive,–,inactive,–,inactive,inactive,inactive,inactive,inactive,inactive,–,inactive,–,inactive,inactive,inactive,inactive,inactive,inactive,inactive
COc1ccccc1N1CCNCC1,inactive,–,inactive,inactive,inactive,inactive,inactive,inactive,inactive,–,inactive,inactive,inactive,inactive,inactive,inactive,inactive,inactive,inactive,inactive
O=C(CCl)CCl,24.3 µM (active),–,inactive,–,inactive,inactive,inactive,inactive,inactive,inactive,inactive,inactive,inactive,inactive,inactive,inactive,–,–,inactive,43.6 µM (active)
CCCC(C)(COC(N)=O)COC(=O)NC(C)C (stereo not drawn),inactive,–,inactive,inactive,inactive,inactive,inactive,inactive,inactive,–,–,inactive,inactive,inactive,inactive,inactive,inactive,inactive,–,–
O=C=NC1CCCCC1,inactive,–,inactive,inactive,inactive,inactive,inactive,inactive,inactive,inactive,inactive,inactive,inactive,inactive,inactive,inactive,–,–,inactive,inactive
N#CC1(N=NC2(C#N)CCCCC2)CCCCC1,inactive,–,inactive,inactive,inactive,inactive,inactive,inactive,inactive,inactive,inactive,inactive,inactive,inactive,inactive,inactive,–,inactive,inactive,inactive
C[C@@H]1C[C@@H]([C@H](O)CC2CC(=O)NC(=O)C2)C(=O)[C@@H](C)C1,11.9 µM (active) and inactive,–,inactive,1.33 µM (active) and 271 nM (active),inactive,inactive,inactive,inactive,inactive,inactive,–,inactive,inactive,inactive,inactive,inactive,inactive,–,–,–
O=[N+]([O-])O[C@H]1CO[C@H]2[C@@H]1OC[C@H]2O[N+](=O)[O-],inactive,–,inactive,–,inactive,inactive,inactive,inactive,inactive,inactive,inactive,inactive,–,inactive,inactive,inactive,inactive,inactive,inactive,–
c1ccc2c(c1)-c1cccc3cccc-2c13,inactive,–,–,inactive,inactive,inactive,inactive,inactive,inactive,inactive,inactive,inactive,inactive,inactive,inactive,inactive,–,61.7 µM (active) and 61.1 µM (active),–,–
NC(=O)CF,inactive,–,inactive,inactive,inactive,inactive,inactive,inactive,inactive,inactive,–,inactive,inactive,inactive,inactive,inactive,–,inactive,inactive,inactive
CC(C)CCCCCCCOC(=O)c1ccccc1C(=O)OCCCCCCCC(C)C,inactive,–,inactive,–,inactive,inactive,–,inactive,inactive,inactive,inactive,inactive,inactive,inactive,inactive,inactive,inactive,inactive,inactive,inactive
C[N+](C)(C)CCOC(=O)C(O)(c1ccccc1)c1ccccc1,inactive,–,inactive,inactive,inactive,inactive,inactive,inactive,inactive,inactive,inactive,inactive,–,inactive,inactive,inactive,inactive,inactive,–,–
OCCSSCCO,inactive,–,inactive,inactive,inactive,inactive,inactive,inactive,inactive,inactive,inactive,inactive,–,inactive,inactive,inactive,inactive,–,inactive,inactive
C#C[C@]1(O)CC[C@H]2[C@@H]3CCC4=CC(=O)CCC4=C3C=C[C@@]21CC,inactive,–,inactive,inactive,inactive,inactive,–,inactive,inactive,inactive,inactive,inactive,inactive,inactive,inactive,inactive,–,–,–,0.379 µM (active)
COc1ccc(C(O)(c2cncnc2)C2CC2)cc1 (stereo not drawn),inactive,–,–,inactive,inactive,inactive,inactive,inactive,inactive,inactive,inactive,inactive,inactive,inactive,inactive,inactive,inactive,–,inactive,inactive
O=C1c2ccccc2C(=O)N1SC(Cl)(Cl)Cl,8.51 µM (active) and 4.33 µM (active),–,inactive,–,inactive,inactive,inactive,inactive,inactive,inactive,–,inactive,inactive,inactive,inactive,inactive,–,4.79 µM (active) and 7.7 µM (active),–,–
CC(C)(C)OOC(C)(C)CCC(C)(C)OOC(C)(C)C,inactive,–,inactive,–,inactive,inactive,inactive,inactive,inactive,inactive,inactive,inactive,inactive,inactive,inactive,inactive,–,inactive,inactive,inactive
